PubChem BioAssay (NCATS)
Values joined by “and” are separate entries in the source; they are usually repeats but may differ in a detail not shown here. Identical values can stand only once. Records with an inconclusive call do not appear. A call without a number means that no potency is given here. Active and inactive are the calls of the source. Unless noted, the call rests on the fitted dose curve; in most records, active means well fitted curve in the direction sought with a large enough effect; inconclusive means small, poorly fitted or top-dose-only effect, or another doubt; inactive means no such curve, though single readings can be large; an effect the other way counts as inactive or inconclusive.

How the values were obtained:
[1] = molecular target: Alpha-galactosidase A (Homo sapiens) (UniProt P06280); test: Counterscreen for Glucocerebrosidase Inhibitors: qHTS Assay for Human alpha-Galactosidase at pH 4.5 (AID 992); details: purified enzyme, fluorogenic substrate; series mostly up to 76.9 µM
Procedure, shortened: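 Steps: enzyme (2 nM final), then compound across 0.7 nM to 77 uM, then 80 uM fluorogenic galactopyranoside substrate; incubate 20 min at room temperature; quench at pH 10; measure fluorescence at 365/440 nm.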

[2] = molecular target: alpha-glucosidase (Oryza sativa, rice) (UniProt Q653V4); test: Counterscreen for Glucocerebrosidase Inhibitors: qHTS Assay for Rice alpha-Glucosidase at pH 5.0 (AID 997); details: rice alpha-glucosidase enzyme activity; series mostly up to 76.9 µM
Procedure, shortened: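 Endpoint fluorogenic assay at pH 5.0: compounds (0.7 nM to 77 uM) titrated against 4 nM rice enzyme and 400 uM 4-MU-alpha-glucoside for 20 min at room temperature; NaOH/glycine stop, read ex 365/em 440 nm, Hill-fitted AC50.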

[3] = qHTS Assay for Lipid Storage Modulators (AID 1519; calls by dose curve); details: Drosophila S3 cells, BODIPY lipid droplet/cell ratio, laser cytometry, cells loaded with oleic acid
Procedure, shortened: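 Cells seeded at 5,000 per well were treated with compounds over a concentration series and loaded with oleic acid (400 uM, as added). Lipid droplet fluorescence (488 nm excitation, 500-530 nm channel) was read by laser-scanning cytometry and normalized to 20 uM Triacsin C.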

[4] = molecular target: DNA repair nuclease/redox regulator APEX1 (Homo sapiens) (UniProt P27695); test: qHTS Validation Assay for Inhibitors of the Human Apurinic/apyrimidinic Endonuclease 1 (APE1) (AID 1705;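 further: TAMRA fluorescence gain over two minutes as APE1 cuts a quenched THF abasic duplex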); details: purified APE1 endonuclease activity, fluorescence, titration; series mostly up to 57.1 µM
Procedure, shortened: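 Substrate: 50 nM final fluorophore/quencher THF-abasic duplex. Enzyme preincubated with compounds 15 min, RT. Progress derived from fluorescence difference, third minus first kinetic read.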

[5] = Counterscreen for APE1 Inhibitors: Fluorescent Dye Displacement Validation Assay (AID 1707); details: fluorescent dye displacement from DNA; series mostly up to 57.1 µM
Procedure, shortened: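 Reaction mixture of 250 nM Thiazole Orange and 50 nM double-stranded abasic-site DNA was dispensed, compounds were pin-transferred, and fluorescence was read at endpoint (480 nm ex, 540 nm em). Reduced fluorescence indicated dye displacement by DNA binding.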

[6] = molecular target: Endonuclease 4 (Escherichia coli (strain K12)) (UniProt P0A6C1); test: Counterscreen for APE1 Inhibitors: qHTS Validation Assay for Inhibitors of Endonuclease IV (AID 1708); details: E. coli endonuclease IV, DNA cleavage fluorescence; series mostly up to 57.1 µM
Procedure, shortened: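 Incision of a double-stranded 50 nM TAMRA/BHQ-2 abasic substrate was followed kinetically (525/598 nm, reads every 60 s) after 15 min enzyme–compound preincubation with 2 nM EndoIV in pH 7.5 Tris buffer with MgCl2, DTT and Tween-20; concentration-response format.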

[7] = qHTS for differential inhibitors of proliferation of Plasmodium falciparum line 7G8 (AID 1815); details: Plasmodium falciparum 7G8 proliferation inhibition; series mostly up to 28.7 µM;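 further: parasite growth measured after three days of incubation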
[8] = qHTS for differential inhibitors of proliferation of Plasmodium falciparum line 3D7 (AID 1876); further: potency means the concentration at half of the fitted maximal effect; details: P. falciparum 3D7 proliferation inhibition; series mostly up to 28.7 µM
[9] = qHTS for differential inhibitors of proliferation of Plasmodium falciparum line W2 (AID 1883); details: Potency: Plasmodium falciparum W2 proliferation inhibition; series mostly up to 28.7 µM;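 further: parasites grown with compound for 72 h before lysis and staining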; further: potency means the concentration at half of the fitted maximal effect
[10] = molecular target: Ferritin light chain (Equus caballus) (UniProt P02791); test: qHTS Validation Assay for Identification of Novel General Anesthetics (AID 2323); details: horse apoferritin, anesthetic-site fluorescent probe displacement; series mostly up to 76.9 µM
Procedure, shortened: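 Normalized fluorescence response, scaled between free 1-AMA and 1-AMA/apoferritin complex, fitted to a four-parameter Hill equation for concentration-effect values. Binding mix: 10 uM horse-spleen apoferritin, 50% saturated 1-AMA in PBS; read 380/535 nm after 10 min.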

[11] = molecular target: ATP-dependent DNA helicase Q1 (Homo sapiens) (UniProt P46063); test: qHTS Validation Assay for Inhibitors of RecQ-Like Dna Helicase 1 (RECQ1) (AID 2353); details: recombinant RECQ1 helicase DNA unwinding assay; series mostly up to 25.6 µM
Procedure, shortened: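 RECQ1T1 50 nM; forked duplex (20 bp + 30-nt ss tails) 200 nM, ATP 2 mM final; pH 8.0, 2 mM MgCl2, 2.5 ug/ml poly(dI-dC); 15 min compound preincubation; discontinuous kinetic read over 2 h at RT.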

[12] = qHTS for differential inhibitors of proliferation of Plasmodium falciparum line GB4 (AID 1816); details: Potency: Plasmodium falciparum GB4 proliferation inhibition; series mostly up to 28.7 µM;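 further: parasite growth measured after 72 h incubation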
[13] = qHTS for differential inhibitors of proliferation of Plasmodium falciparum line D10 (AID 1877); details: series mostly up to 28.7 µM;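 further: parasites grown with compound for 72 h before DNA staining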
[14] = qHTS for differential inhibitors of proliferation of Plasmodium falciparum line HB3 (AID 1886); details: Potency: Plasmodium falciparum HB3 proliferation inhibition; series mostly up to 28.7 µM;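 further: parasites grown with compound for 72 h before SYBR Green readout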
[15] = Cell Viability - LYMP2-020 (AID 986); details: series mostly up to 92.2 µM; further: nearly all actives have a fitted effect of over 55% in size
Procedure, shortened: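 Cytotoxicity in qHTS format: luminescent ATP readout from CellTiter-Glo after 24 h compound exposure at 37 C in complete medium. LYMP2-020 lymphoblastoid cells were seeded at 2500/well; concentration-response data fitted to the Hill equation for AC50.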

[16] = Cell Viability - LYMP2-022 (AID 987); details: LYMP2-022 lymphoblastoid cell viability; series mostly up to 92.2 µM;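 further: cells exposed to compound for 24 hr; nearly all actives have a fitted effect of over 55% in size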
Procedure, shortened: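 Cytotoxicity read as decreased cellular ATP (CellTiter-Glo luminescence, 30 min room temperature) after 24 hours compound exposure of 2500 lymphoblastoid LYMP2-022 cells/well at 37 C. Concentration-response data fitted with standard Hill equation for AC50.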

[17] = Cell Viability - LYMP2-026 (AID 989); details: LYMP2-026 lymphoblastoid cell viability, qHTS; series mostly up to 92.2 µM; further: nearly all actives have a fitted effect of over 50% in size
Procedure, shortened: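 Cytotoxicity read as ATP-dependent luminescence (CellTiter-Glo, 30 min room temperature) after 24 h compound treatment at 37 C. LYMP2-026 lymphoblastoid line seeded at 2500 cells/well; AC50 derived by standard Hill equation.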

[18] = measured here: cell count channel max response
[19] = measured here: lipid channel max response

Ferritin light chain (Equus caballus), sequence (P02791 2-175 limits assumed): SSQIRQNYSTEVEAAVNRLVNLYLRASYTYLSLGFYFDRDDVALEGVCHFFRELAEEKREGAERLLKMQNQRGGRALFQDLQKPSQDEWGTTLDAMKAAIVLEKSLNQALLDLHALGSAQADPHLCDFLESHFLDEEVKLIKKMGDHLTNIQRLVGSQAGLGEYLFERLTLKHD
Alpha-galactosidase A (Homo sapiens), sequence (P06280 whole entry, looked up): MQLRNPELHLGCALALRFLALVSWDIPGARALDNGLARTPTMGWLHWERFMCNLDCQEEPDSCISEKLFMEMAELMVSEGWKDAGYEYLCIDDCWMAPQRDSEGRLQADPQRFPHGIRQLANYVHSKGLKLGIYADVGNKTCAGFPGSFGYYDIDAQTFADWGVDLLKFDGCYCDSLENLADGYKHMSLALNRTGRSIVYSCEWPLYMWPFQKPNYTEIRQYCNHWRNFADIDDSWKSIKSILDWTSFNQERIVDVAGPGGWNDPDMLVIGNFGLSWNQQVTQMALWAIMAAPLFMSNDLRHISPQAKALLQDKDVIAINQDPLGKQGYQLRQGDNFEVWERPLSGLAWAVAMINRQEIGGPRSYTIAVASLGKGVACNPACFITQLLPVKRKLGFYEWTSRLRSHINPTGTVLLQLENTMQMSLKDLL
ATP-dependent DNA helicase Q1 (Homo sapiens), sequence (P46063 whole entry, looked up): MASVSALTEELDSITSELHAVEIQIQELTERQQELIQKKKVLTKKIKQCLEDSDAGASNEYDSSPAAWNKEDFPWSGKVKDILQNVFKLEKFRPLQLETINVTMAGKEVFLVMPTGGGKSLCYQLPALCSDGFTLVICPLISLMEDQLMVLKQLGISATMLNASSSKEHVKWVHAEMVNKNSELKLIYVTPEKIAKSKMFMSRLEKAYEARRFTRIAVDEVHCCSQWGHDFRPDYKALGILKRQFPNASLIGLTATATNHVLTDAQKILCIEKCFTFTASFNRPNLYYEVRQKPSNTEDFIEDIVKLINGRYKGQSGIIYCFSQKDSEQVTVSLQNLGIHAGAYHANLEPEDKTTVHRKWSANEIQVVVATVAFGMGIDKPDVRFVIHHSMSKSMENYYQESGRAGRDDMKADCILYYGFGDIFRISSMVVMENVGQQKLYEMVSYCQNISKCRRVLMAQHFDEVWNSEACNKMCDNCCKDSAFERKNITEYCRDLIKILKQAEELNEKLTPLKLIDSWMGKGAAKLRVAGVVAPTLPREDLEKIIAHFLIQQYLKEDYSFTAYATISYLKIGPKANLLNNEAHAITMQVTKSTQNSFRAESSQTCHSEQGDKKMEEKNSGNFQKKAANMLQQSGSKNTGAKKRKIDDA
DNA repair nuclease/redox regulator APEX1 (Homo sapiens), sequence (P27695 whole entry, looked up): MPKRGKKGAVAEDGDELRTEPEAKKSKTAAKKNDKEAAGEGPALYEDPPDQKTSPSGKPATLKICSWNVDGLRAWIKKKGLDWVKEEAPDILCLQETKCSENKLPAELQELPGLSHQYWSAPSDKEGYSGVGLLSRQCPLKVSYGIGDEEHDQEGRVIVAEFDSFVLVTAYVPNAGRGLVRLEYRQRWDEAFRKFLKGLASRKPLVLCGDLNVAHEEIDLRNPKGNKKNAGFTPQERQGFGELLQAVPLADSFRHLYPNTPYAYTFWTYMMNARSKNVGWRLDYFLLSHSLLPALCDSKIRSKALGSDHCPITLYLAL

COc1ccccc1N1CCN(CCCNc2cc(=O)n(C)c(=O)n2C)CC1
outcome [1]: inactive | outcome [2]: inactive | activity change, negative = inhibition ([3]; at 25.7 µM (top of the series)): 0.233% (inactive) | activity change, negative = inhibition ([3]; at 57.5 µM (top of the series)): 1.54% (inactive) | max response [3, 18]: -9.35% and -6.19% | max response [3, 19]: -9.3% and -4.74% | outcome [4]: inactive | outcome [5]: inactive | outcome [6]: inactive | Potency [7]: inactive | Potency [8]: 10 µM (active) | Potency [9]: 10 µM (active) | outcome [10]: inactive | outcome [11]: inactive

COc1ccc(-c2coc3cc(O)cc(O)c3c2=O)cc1
activity change, negative = inhibition ([3]; at 57.5 µM (top of the series)): 4.62% (inactive) and -2.47% (inactive) | max response [3, 18]: -4.41% and 15.8% | max response [3, 19]: 0.883% and 14.1%

c1ccc2c(Cc3c[nH]c4ccccc34)c[nH]c2c1
activity change, negative = inhibition ([3]; at 57.5 µM (top of the series)): 12.9% (inactive) | max response [3, 18]: 7.31% | max response [3, 19]: 20.3%

C[C@]12CCC3c4ccc(O)cc4CCC3C1CCC2=O (stereo partly specified)
activity change, negative = inhibition ([3]; at 57.5 µM (top of the series)): 3.27% (inactive) | max response [3, 18]: -11.3% | max response [3, 19]: -4.67%

CCN(CC)CCOC(=O)c1ccc(N)cc1
outcome [1]: inactive | outcome [2]: inactive | activity change, negative = inhibition ([3]; at 25.7 µM (top of the series)): -0.292% (inactive) | activity change, negative = inhibition ([3]; at 57.5 µM (top of the series)): 1.41% (inactive) | max response [3, 18]: 4.92% and -22.1% | max response [3, 19]: 5.47% and -19.5% | outcome [4]: inactive | outcome [5]: inactive | Potency [7]: inactive | Potency [12]: inactive | Potency [8]: inactive | Potency [13]: inactive | Potency [14]: inactive | outcome [10]: inactive | outcome [11]: inactive

O=c1c(O)c(-c2ccc(O)cc2)oc2cc(O)cc(O)c12
Potency [15]: inactive | Potency [16]: inactive | Potency [17]: inactive | activity change, negative = inhibition ([3]; at 25.7 µM (top of the series)): -1.01% (inactive) | activity change, negative = inhibition ([3]; at 57.5 µM (top of the series)): 9.57% (inactive) | max response [3, 18]: -23.1% and 1.49% | max response [3, 19]: -23.3% and 13.5%

CC(C)[C@H](CO)Nc1nc(Nc2ccc(C(=O)O)c(Cl)c2)c2ncn(C(C)C)c2n1
activity change, negative = inhibition ([3]; at 57.5 µM (top of the series)): 6.65% (inactive) | max response [3, 18]: 12.5% | max response [3, 19]: 19.1%

COc1cc(O)c2c(c1)C(=O)c1cc(C)cc(O)c1C2=O
activity change, negative = inhibition ([3]; at 57.5 µM (top of the series)): 2.34% (inactive) | max response [3, 18]: 7.65% | max response [3, 19]: 11.5%

Nc1ncnc2c1ncn2[C@@H]1O[C@@H](CO)[C@H](O)[C@H]1O
activity change, negative = inhibition ([3]; at 25.7 µM (top of the series)): -0.901% (inactive) | max response [3, 18]: -3.51% | max response [3, 19]: -9.07%

COc1ccc(-c2coc3cc(O)ccc3c2=O)cc1
activity change, negative = inhibition ([3]; at 57.5 µM (top of the series)): -1.11% (inactive) | max response [3, 18]: 3.06% | max response [3, 19]: 2.76%

C[C@@H](O)[C@H]1C(=O)N2C(C(=O)O)=C(S[C@@H]3CN[C@H](C(=O)N(C)C)C3)[C@H](C)[C@H]12
activity change, negative = inhibition ([3]; at 25.7 µM (top of the series)): -1.28% (inactive) | max response [3, 18]: -4.15% | max response [3, 19]: -5.75%

NCCS
outcome [1]: inactive | outcome [2]: inactive | activity change, negative = inhibition ([3]; at 57.5 µM (top of the series)): 0.57% (inactive) | max response [3, 18]: -11.3% | max response [3, 19]: -9.57% | outcome [4]: inactive | outcome [5]: inactive | outcome [6]: inactive | Potency [7]: inactive | Potency [12]: inactive | Potency [8]: inactive | Potency [13]: inactive | Potency [9]: inactive | Potency [14]: inactive | outcome [10]: inactive | outcome [11]: inactive

CC(=O)c1ccc(S(=O)(=O)NC(=O)NC2CCCCC2)cc1
Potency [15]: inactive | Potency [16]: inactive | Potency [17]: inactive | outcome [1]: inactive | outcome [2]: inactive | activity change, negative = inhibition ([3]; at 25.7 µM (top of the series)): -0.412% (inactive) | activity change, negative = inhibition ([3]; at 57.5 µM (top of the series)): 2.09% (inactive) | max response [3, 18]: -7.61% and -6.03% | max response [3, 19]: -6.16% and -3.34% | outcome [4]: inactive | outcome [5]: inactive | outcome [6]: inactive | Potency [7]: inactive | Potency [12]: inactive | Potency [8]: inactive | Potency [13]: inactive | Potency [9]: inactive | Potency [14]: inactive | outcome [10]: inactive | outcome [11]: inactive
